# Data taken from PubChem BioAssay (NCI).
# This is part of a sample that, as a whole, favours compounds with a hit. Of some 83,000 tested, about 20% had one in any assay.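 Cells were grown in 96-well plates and exposed to the test compound at a single concentration for 48 hours; results are reported as percent growth, with values below 10 considered active.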 A number with no mark means an inactive call. Active and inactive are the calls of the source.
# What was measured:
# Experiment in all cases: NCI-60 one-dose screen, 48 h (100 = growth as untreated, 0 = no growth, -100 = all killed)
# Details in all cases: 10 µM unless noted
# SR leukemia = system: SR leukemia
# RPMI-8226 leukemia = system: RPMI-8226 leukemia
# OVCAR-8 ovarian = system: OVCAR-8 ovarian
# OVCAR-5 ovarian = system: OVCAR-5 ovarian
# OVCAR-4 ovarian = system: OVCAR-4 ovarian
# SK-OV-3 ovarian = system: SK-OV-3 ovarian
# IGROV1 ovarian = system: IGROV1 ovarian
# OVCAR-3 ovarian = system: OVCAR-3 ovarian
# HS 578T breast = system: HS 578T breast
# NCI/ADR-RES ovarian = system: NCI/ADR-RES ovarian
# T-47D breast = system: T-47D breast
# BT-549 breast = system: BT-549 breast
# MDA-MB-435 melanoma = system: MDA-MB-435 melanoma
# SW-620 colon = system: SW-620 colon
# MCF7 breast = system: MCF7 breast
# HCT-116 colon = system: HCT-116 colon
# HCC-2998 colon = system: HCC-2998 colon
# KM12 colon = system: KM12 colon
SMILES,growth (SR leukemia),growth (RPMI-8226 leukemia),growth (OVCAR-8 ovarian),growth (OVCAR-5 ovarian),growth (OVCAR-4 ovarian),growth (SK-OV-3 ovarian) [%],growth (IGROV1 ovarian),growth (OVCAR-3 ovarian),growth (HS 578T breast),growth (NCI/ADR-RES ovarian),growth (T-47D breast),growth (BT-549 breast),growth (MDA-MB-435 melanoma),growth (SW-620 colon),growth (MCF7 breast),growth (HCT-116 colon),growth (HCC-2998 colon),growth (KM12 colon)
Cc1nc2sc(C(=O)Nc3ccc(Br)cc3)c(N)c2cc1C(O)c1ccccc1 (stereo not drawn),14.9%,55.4%,75.2%,92%,59.3%,78.3,75.1%,73.9%,74.1%,59.7%,45.6%,71.1%,1.03% (active),45.8%,33.8%,29.9%,76.5%,49.2%
N#Cc1c(-c2ccccc2)cc(-c2ccc(Nc3nc(Nc4ccc(Cl)cc4)nc(Nc4ccc(Cl)cc4)n3)cc2)nc1N,-30.8% (active),-45.4% (active),32.6%,63.2%,-15.2% (active),110,-8.08% (active),-54% (active),14.4%,53.2%,-39.5% (active),-68.1% (active),-34.4% (active),-39.2% (active),22%,4.99% (active),-14.3% (active),50.1%
O=[N+]([O-])c1cccc(-c2nc3cc4nc5ccccc5[nH]c4cc3n2)c1,93.4%,101%,98.2%,111%,98.3%,102,99.1%,98.7%,109%,101%,87.5%,102%,112%,112%,77.7%,93.1%,112%,100%
O=C(/C=C/c1ccco1)Nc1ncc(Cc2cccc(C(F)(F)F)c2)s1,9.93% (active),12.4%,8.79% (active),30.3%,4.64% (active),16.9,4.48% (active),-33.3% (active),0.428% (active),-4.7% (active),21.5%,8.55% (active),-49.6% (active),18.4%,12.9%,7.05% (active),12.2%,4.7% (active)
CCOC(=O)c1csc(NC(=O)COc2ccc(/C=C3\Oc4ccccc4C3=O)cc2)n1,37.9%,79.5%,84.7%,92.1%,81.6%,138,6.55% (active),93.2%,91.1%,85.4%,97.5%,88.3%,58.6%,105%,69%,82.5%,106%,88.7%
O=C(Nc1ccccc1O)c1ccc(CNC(=O)c2sccc2Nc2ccnc(C(F)(F)F)c2)cc1,36.2%,24.3%,35.8%,45.6%,48.3%,57.2,41%,41.3%,14.6%,24.1%,40.1%,59.5%,39.3%,41.9%,30.1%,26.3%,65.4%,60.9%
CN1CCN(C(=O)c2ccc(NC(=O)c3cc4c(nn3)NCCN4Cc3cc(Cl)ccc3Cl)cc2)CC1,0.181% (active),65.3%,91.1%,56.4%,72.8%,88.4,81.3%,89.8%,76.9%,95.7%,97.3%,60.1%,61.4%,50.6%,46%,32%,99.8%,21.7%
CCN1CCN(C(=O)[C@]23CCC(C)(C)C[C@@H]2C2=CC[C@@H]4[C@@]5(C)CCC(=O)C(C)(C)[C@@H]5CC[C@@]4(C)[C@]2(C)CC3)CC1,12.2%,9.86% (active),63%,72.2%,50.7%,70.1,65%,56.4%,40.7%,39.7%,56.4%,58.6%,33.9%,31.8%,39.9%,19.1%,62.8%,41.2%
O=C1/C(=C/c2cn(-c3ccccc3)nc2-c2ccccc2)SC(=S)N1C1CCCCC1,106%,114%,103%,108%,97.6%,108,103%,117%,103%,102%,97%,114%,98.8%,96%,86.2%,90.1%,108%,102%
O=C(Cn1cc(CSc2nc3ccccc3o2)nn1)Nc1ccc(F)cc1F,109%,114%,103%,110%,108%,124,114%,119%,107%,101%,116%,113%,114%,112%,92.5%,109%,111%,116%
Cc1cccc(/C=C/c2c(C(=O)/C=C/c3ccccc3)c(C)nc3ccccc23)c1,11.8%,-11.6% (active),-13.7% (active),-37.9% (active),2.06% (active),33.7,-27.6% (active),-50.6% (active),18.9%,-8.03% (active),-4.51% (active),2.21% (active),-66% (active),-14% (active),3.87% (active),-56.3% (active),-84.5% (active),-52.7% (active)
COC(=O)[C@]12CCC(C)(C)C[C@H]1[C@H]1/C(=N/OCCc3nn[nH]n3)C[C@@H]3[C@@]4(C)CC[C@H](OC(C)=O)C(C)(C)[C@@H]4CC[C@@]3(C)[C@]1(C)CC2,31.8%,22.6%,29.7%,74.4%,25.3%,58.7,30.9%,31.8%,48.3%,30.1%,26%,34.9%,31.4%,41.9%,20.9%,24.7%,54.7%,36.5%
COc1ccc2c(c1)c(-c1nc(-c3c[nH]c4ccncc34)cs1)cn2C,-26% (active),-36.7% (active),-52.2% (active),-72.9% (active),-71.4% (active),106,-83.8% (active),-90.5% (active),-48.3% (active),-52.8% (active),-49.6% (active),77.3%,-92.3% (active),-63.9% (active),-68.9% (active),-88.3% (active),-73.5% (active),-88.9% (active)
Nc1nc2ccc(-c3nc4ccc5[nH]ncc5c4c4c3CCCC4)cc2s1,95.9%,115%,100%,105%,107%,94.4,102%,110%,99.7%,103%,110%,106%,111%,106%,97.7%,91.8%,107%,101%
Oc1c(I)cc(I)cc1CNCc1ccccn1,22.1%,30.9%,13.8%,61.9%,22.8%,28,24.4%,20.3%,57.9%,10.3%,14.8%,36.7%,46.8%,33.2%,28.7%,26.4%,49.3%,41.1%
CCN1C(=S)N(c2ccccc2)C2NC(=S)N(/N=C/C=C/c3ccccc3OC)C21 (stereo not drawn),8.81% (active),13.3%,1.79% (active),28.7%,45%,30.5,23.8%,2.96% (active),9.64% (active),4.46% (active),66.7%,9.74% (active),-31% (active),18.3%,16.7%,10.5%,17.2%,7.72% (active)
